In PubChem BioAssay (NCATS):
Records with an inconclusive call do not appear. The source made the active and inactive calls. The call rests on the fitted dose curve; in most records, active means well fitted cell-killing curve with a large enough effect; inconclusive means small, poorly fitted or top-dose-only effect, or effect the other way; inactive means flat fitted curve, though single readings scatter.

Experiments:
Assay in all cases: Primary qHTS to identify gynecologic anti-cancer compounds using libraries of approved drugs and bioactive compounds (AID 1345084); further: nearly all actives have a fitted effect of over 55% in size
[1] = tested on: C33A; conditions: Gynecologic cancer cell panel viability, ATPlite luminescence, 48 h; series mostly up to 57.5 µM
Procedure, shortened: (§1)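 Luminescence from the ATPlite ATP-monitoring reagent indicates viable cell number; lower signal means cytotoxicity. Cells received compound 16 h after seeding and were exposed for 48 h across five concentrations.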

[2] = tested on: CAOV3; conditions: Gynecologic cancer cell panel viability, ATPlite luminescence, 48 h; series mostly up to 57.5 µM
Procedure, shortened: as §1

[3] = tested on: CASKI; conditions: Gynecologic cancer cell panel viability, ATPlite luminescence, 48 h; series mostly up to 57.5 µM
Procedure, shortened: as §1

[4] = tested on: Es-2; conditions: Gynecologic cancer cell panel viability, ATPlite luminescence, 48 h; series mostly up to 57.5 µM
Procedure, shortened: as §1

[5] = tested on: HeLa; conditions: Gynecologic cancer cell panel viability, ATPlite luminescence, 48 h; series mostly up to 57.5 µM
Procedure, shortened: as §1

[6] = tested on: Hek293T; conditions: Gynecologic cancer cell panel viability, ATPlite luminescence, 48 h, control line for the selectivity index; series mostly up to 57.5 µM
Procedure, shortened: as §1

[7] = tested on: JEG-3; conditions: Gynecologic cancer cell panel viability, ATPlite luminescence, 48 h; series mostly up to 57.5 µM
Procedure, shortened: as §1

[8] = tested on: OV90; conditions: Gynecologic cancer cell panel viability, ATPlite luminescence, 48 h; series mostly up to 57.5 µM
Procedure, shortened: as §1

[9] = tested on: PA-1; conditions: Gynecologic cancer cell panel viability, ATPlite luminescence, 48 h; series mostly up to 57.5 µM
Procedure, shortened: as §1

[10] = tested on: Tov-21-G; conditions: Gynecologic cancer cell panel viability, ATPlite luminescence, 48 h; series mostly up to 57.5 µM
Procedure, shortened: as §1

[11] = tested on: Tov112D; conditions: Gynecologic cancer cell panel viability, ATPlite luminescence, 48 h; series mostly up to 57.5 µM
Procedure, shortened: as §1

Measured: Potency

C[C@@H]1CC[C@]2(C(=O)O)CC[C@]3(C)C(=CCC4[C@@]5(C)C[C@@H](O)[C@H](O)[C@@](C)(CO)C5CC[C@]43C)C2[C@]1(C)O (some centres undefined)
inactive: [1] | [2] | [3] | [4] | [5] | [6] | [7] | [8] | [9] | [10] | [11]

CC(C)c1cc(C(=O)N2CC[C@@H](NC(=O)C3CC3)C2)n[nH]1
inactive: [1] | [2] | [3] | [4] | [5] | [6] | [7] | [8] | [9] | [10] | [11]

CC1(C)CC[C@]2(C(=O)O[C@@H]3O[C@H](CO)[C@@H](O)[C@H](O)[C@H]3O)CC[C@]3(C)C(=CCC4[C@@]5(C)C[C@@H](O)[C@H](O)[C@](C)(C(=O)O)C5CC[C@]43C)C2C1O (some centres undefined)
inactive: [1] | [2] | [3] | [4] | [5] | [6] | [7] | [8] | [9] | [10] | [11]

CC(=O)O[C@@H]1[C@@H](O)[C@H](O[C@H]2CC[C@]34C[C@]35CC[C@]3(C)[C@@H]([C@@]6(C)CC[C@@H](C(C)(C)O)O6)[C@@H](O)C[C@@]3(C)[C@@H]5C[C@H](O[C@@H]3O[C@H](CO)[C@@H](O)[C@H](O)[C@H]3O)[C@H]4C2(C)C)OC[C@H]1O
inactive: [1] | [2] | [3] | [4] | [5] | [6] | [7] | [8] | [9] | [10] | [11]

Cc1c(C(=O)Nc2ccc(N3CC(C)OC(C)C3)nc2)cccc1-c1ccc(OC(F)(F)F)cc1 (centres undefined)
inactive: [1] | [2] | [3] | [4] | [5] | [6] | [7] | [8] | [9] | [10] | [11]

CO[C@H]1O[C@@H]2O[C@]3(C)CC[C@H]4[C@H](C)CC[C@@H]([C@H]1C)[C@@]24OO3
inactive: [1] | [2] | [3] | [4] | [5] | [6] | [7] | [8] | [9] | [10] | [11]

NC(=O)[C@H](O[C@@H]1O[C@H](CO)[C@@H](O)[C@H](O)[C@H]1O)c1ccccc1
inactive: [1] | [2] | [3] | [4] | [5] | [6] | [7] | [8] | [9] | [10] | [11]

COC(=O)C1=C2Nc3ccccc3C23CCN2CCCC(C(C)O)(C1)C23 (centres undefined)
inactive: [1] | [2] | [3] | [4] | [5] | [6] | [7] | [8] | [9] | [10] | [11]

C/C(=C/CO)CC[C@@H]1[C@@](C)(O)CCC2C(C)(C)CCC[C@]21C (some centres undefined)
inactive: [1] | [2] | [3] | [4] | [5] | [6] | [7] | [8] | [9] | [10] | [11]

Cc1ccc(Cc2c(C)nc3nc(SCC(=O)NCCN4CCNCC4)nn3c2C)cc1
inactive: [1] | [2] | [3] | [4] | [5] | [6] | [7] | [8] | [9] | [10] | [11]

OCCc1ccc(O[C@@H]2O[C@H](CO)[C@@H](O)[C@H](O)[C@H]2O)cc1
inactive: [1] | [2] | [3] | [4] | [5] | [6] | [7] | [8] | [9] | [10] | [11]

CC(C)C[C@H](CC(=O)NO)C(=O)N[C@@H](Cc1ccc2ccccc2c1)C(=O)N[C@@H](C)C(=O)NCCN
inactive: [1] | [2] | [3] | [4] | [5] | [6] | [7] | [8] | [9] | [10] | [11]

CC1(C)CC[C@]2(C(=O)O[C@@H]3O[C@H](CO)[C@@H](O)[C@H](O)[C@H]3O)CC[C@]3(C)C(=CCC4[C@@]5(C)C[C@@H](O)[C@H](O)C(C)(C)C5CC[C@]43C)C2[C@@H]1O (some centres undefined)
inactive: [1] | [2] | [3] | [4] | [5] | [6] | [7] | [8] | [9] | [10] | [11]

CC(C)N(CCCCOCC(=O)NS(C)(=O)=O)c1cnc(-c2ccccc2)c(-c2ccccc2)n1
inactive: [1] | [2] | [3] | [4] | [5] | [6] | [7] | [8] | [9] | [10] | [11]
